Screening data (PubChem)
Mtb hypoxia rep: Mtb hypoxia fluorescent reporter inhibition; 300,000 tested, 0.1% active; fluorescence inhibition, % (no concentration beside the values); M. tuberculosis hypoxia-regulated fluorescent reporter, fluorescence; in the data active = fluorescence inhibition mostly above about 23%, no sharp cut-off; inactive = mostly below about 17%
Mtb BioA inh: blocks M. tuberculosis BioA enzyme activity. purified M. tuberculosis BioA enzyme, plate reader. inhibition, % at 9.99 µM. 360,000 tested, 0.096% active; in the data active = inhibition above about 40%
ugtP null kill: kills S. aureus RN4220 lacking UgtP. 330,000 tested, 0.54% active. S. aureus RN4220 ugtP deletion, OD600 growth, 16 h. growth inhibition, % (test concentration not listed); in the data active = growth inhibition above about 68%;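 note: plate controls were untreated wells for no effect and antibiotic for full effect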
Yp Topo-I inh: inhibitors of Yersinia pestis topoisomerase I; Y. pestis Topo-I cleavage product accumulation, plate reader; activity, % at 10 µM; 360,000 tested, 0.064% active; AID 504884; in the data active = activity above about 50%, passing the limit was not always enough
TcdB GH inh: TcdB glycohydrolase inhibition; P18177; TcdB glycohydrolase enzymatic assay, plate reader; inhibition, % at 9.99 µM; 350,000 tested, 0.24% active; AID 652162; in the data active = inhibition above about 10%
RN4220 kill: S. aureus RN4220 growth inhibition. 330,000 tested, 0.33% active. OD600, 16 h. inhibition, % (no concentration beside the values); in the data active = inhibition above about 85%;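 note: plate controls were untreated cells for no effect and reference antibiotic for full effect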
* marks the source's active call; other numbers are inactive results. A selection: hits, their analogues and other compounds. The true share with any hit is near 0.75%.

Screening CN1CCN(c2ccc(NC(=O)c3cccc(OCc4ccccc4)c3)cc2)CC1 returned Mtb BioA inh -2, ugtP null kill -2, Yp Topo-I inh -10 and RN4220 kill -6.
Cc1ccc(C(=O)NC(=S)NNC(=O)CC#N)cc1 was read as Mtb hypoxia rep 0, ugtP null kill -14, Yp Topo-I inh -2, TcdB GH inh 12* and RN4220 kill 10.
`CCCCOc1c(Br)cc(C=NO)cc1OCC` gave Mtb hypoxia rep 2, ugtP null kill 100* and RN4220 kill 0.
For O=C(CSc1ccccc1)Nc1cc(S(=O)(=O)N2CCOCC2)ccc1N1CCOCC1 the results were Mtb hypoxia rep 10, ugtP null kill 3, Yp Topo-I inh 14, TcdB GH inh 12* and RN4220 kill 4.
`O=[N+]([O-])c1cccc2nc(-c3ccccc3)c(-c3ccccc3)nc12` gave Mtb hypoxia rep -3, Mtb BioA inh -1, ugtP null kill 97*, Yp Topo-I inh 1, TcdB GH inh 1 and RN4220 kill 3.
Screening CSc1nc(Cl)c(Cc2ccc(OC(C)C)cc2)c(N2CCOCC2)n1 returned Mtb hypoxia rep 5, Mtb BioA inh 0, ugtP null kill 97*, Yp Topo-I inh 4 and RN4220 kill -5.
O=C1c2cccc3c(N4CCOCC4)c([N+](=O)[O-])cc(c23)C(=O)N1c1cccc2ccccc12 was read as Mtb hypoxia rep -2, ugtP null kill 97*, Yp Topo-I inh -8, TcdB GH inh 0 and RN4220 kill 95*.
`COc1cc(/C=C2\SC(N)=NC2=O)ccc1OCC(=O)Nc1ccccc1C` gave Mtb hypoxia rep 57*, Mtb BioA inh 3, ugtP null kill -5, Yp Topo-I inh 43, TcdB GH inh 0 and RN4220 kill -1.
O=C(Nc1ccc(Br)c(C(F)(F)F)c1)c1ccc(C(F)(F)F)cc1 was read as Mtb BioA inh 3, ugtP null kill 99*, Yp Topo-I inh -20, TcdB GH inh 8 and RN4220 kill 101*.
For CCC[n+]1c(C)sc2c3c(ccc21)CCCC3 the results were Mtb hypoxia rep 10, Mtb BioA inh 1, ugtP null kill 95*, Yp Topo-I inh -16 and RN4220 kill 97*.
Screening CCCCCCCCN1C(CC(=O)OCC)c2ccc(C(F)(F)F)cc2S1(=O)=O (centres undefined) returned Mtb hypoxia rep 1, ugtP null kill 2 and RN4220 kill 7.
Screening Cc1cc(N/N=C/c2ccc(O)cc2)c2cccc(C)c2n1 returned Mtb BioA inh -1, Yp Topo-I inh -36 and TcdB GH inh 11*.
`CCCC(CN1CCCC1CN1C(N)=NCC1Cc1ccccc1)N1CC(C(C)CC)N(CCc2ccc(Cl)c(Cl)c2)C1=N` (centres undefined) gave ugtP null kill 100* and RN4220 kill 101*.
`Cc1cc(COC(=O)C2N3C(=O)C(NC(=O)COc4ccccc4)C3SC2(C)C)on1` (centres undefined) gave Mtb hypoxia rep 6, ugtP null kill 100* and RN4220 kill 100*.
CCCCCCCCCC(=O)NNC(=O)c1c(O)c2ccccc2n(CCC)c1=O was read as Mtb hypoxia rep 5, ugtP null kill 90*, Yp Topo-I inh 0, TcdB GH inh 1 and RN4220 kill 76.
For Cc1ccc(-n2nnnc2-c2ccccc2)cc1 the results were Mtb hypoxia rep -4, Mtb BioA inh -1, ugtP null kill 1, Yp Topo-I inh 4, TcdB GH inh -2 and RN4220 kill 1.
S=C(Nc1ccc(Cl)cc1)c1nc2ccccc2[nH]1 was read as Mtb hypoxia rep 2, Mtb BioA inh 0, ugtP null kill 96*, Yp Topo-I inh -8 and RN4220 kill 99*.
For CC(=O)Nc1nc(-c2cccs2)cs1 the results were Mtb hypoxia rep 5, Mtb BioA inh 0, ugtP null kill 9, Yp Topo-I inh -8 and RN4220 kill 8.
For N#CC(=NNc1cccc(C(F)(F)F)c1)C(=O)c1ccsc1 the results were Mtb hypoxia rep 9, ugtP null kill 97* and RN4220 kill 100*.
`Cc1c(C=NO)sc2ccccc12` gave Mtb hypoxia rep -3, ugtP null kill 4 and RN4220 kill 6.
Screening CN(N=Cc1cc([N+](=O)[O-])ccc1O)c1ccccc1 returned Mtb hypoxia rep 2, ugtP null kill -2 and RN4220 kill 18.
Screening COCCNC(=S)NN=C(C)c1ccc(Cl)c(Cl)c1 returned Mtb hypoxia rep 8, ugtP null kill -1 and RN4220 kill 4.
For CCOc1cc(C=NNC(=O)c2cccnc2)ccc1OCC(N)=O the results were Mtb hypoxia rep -9, ugtP null kill 0 and RN4220 kill 1.
`N#C/C(=C\c1ccc(N2CCOCC2)o1)C(=O)Nc1ccc(O)cc1` gave Mtb hypoxia rep -19, Mtb BioA inh -14, ugtP null kill -9, Yp Topo-I inh -1, TcdB GH inh 19* and RN4220 kill 4.
`Cc1nc2sc(C(c3ccco3)N3CCN(c4ccccc4F)CC3)c(O)n2n1` (centres undefined) gave Mtb hypoxia rep 8, Mtb BioA inh 1, ugtP null kill 4, Yp Topo-I inh 4 and RN4220 kill 5.
`CCC[C@@H](CN1CCC[C@H]1CN1C(N)=NC[C@H]1CC(C)C)N1C[C@@H](Cc2ccccc2)N(CCc2ccc(Cl)c(Cl)c2)C1=N` gave Mtb BioA inh 1, ugtP null kill 100*, Yp Topo-I inh -16, TcdB GH inh 1 and RN4220 kill 100*.
Screening Cc1onc(-c2ccccc2Cl)c1C(=O)NCc1ccccc1 returned Mtb hypoxia rep 8, Mtb BioA inh 1, ugtP null kill 2, Yp Topo-I inh 8, TcdB GH inh 1 and RN4220 kill 4.
For COC(=O)C1=C(c2ccc3ccccc3c2)CC2CCC1N2C(=O)NCCCOC(C)C (centres undefined) the results were Mtb hypoxia rep 2, ugtP null kill -4 and RN4220 kill 3.
CC(=O)OCC1=C(C(=O)O)N2C(=O)C(NC(=O)C(C)Cn3nc(C)c(Cl)c3C)C2SC1 (centres undefined) was read as Mtb hypoxia rep -2, ugtP null kill 101*, Yp Topo-I inh 3, TcdB GH inh -1 and RN4220 kill 100*.
`CCn1c(=O)n(CC)c2cc(N3CCCC3)c(NC(=O)c3ccc(F)cc3)cc21` gave Mtb BioA inh 17, Yp Topo-I inh 16 and TcdB GH inh 0.
Screening CC(C)c1ccc(-c2nnn(Cc3nc4ccccc4s3)n2)cc1 returned Mtb hypoxia rep -2, Mtb BioA inh -2, ugtP null kill 85*, Yp Topo-I inh 9 and RN4220 kill 1.
